PubChem BioAssay (NCATS)
“And” between values parts separate entries of the source, which are not always exact repeats. Equal entries are not always repeated. Inconclusive results are not listed. Entries that show only a call come without a potency. Where a structure was tested more than once in an assay, its records may differ in their call. The source made the active and inactive calls. Unless noted, calls follow the shape of the dose curve; as a rule, active = well fitted curve in the direction sought with a large enough effect; inconclusive = small, poorly fitted or top-dose-only effect, or another doubt; inactive = no such curve, though single readings can be large; an effect the other way counts as inactive or inconclusive.

Key:
[1] = MultiTox-Fluor Cytotoxicity Assay - LYMP1-001 - Dead Cells (AID 946); also: potency is read from the fitted curve at half-maximal effect
How it was run: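 LYMP1-001 lymphoblastoid cells (2500/well) treated 16 h at 37 C. Dead-cell protease cleavage of bis-AAF-R110 read at Ex/Em 485/520. Normalized to DMSO and 15 uM tetraoctylammonium bromide; AC50 from Hill fits.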

[2] = MultiTox-Fluor Cytotoxicity Assay - LYMP1-001 - Live Cells (AID 947); also: potency is read from the fitted curve at half-maximal effect
[3] = Cell Viability - LYMP1-002 - Assay at 16 hr (AID 948); also: potency is read from the fitted curve at half-maximal effect
How it was run: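 Seed 2500 LYMP1-002 cells per well in complete medium and hold 5 hr at 37 C. Add compound across a concentration series and incubate 16 hr at 37 C. Add CellTiter-Glo, wait 30 min at room temperature, read luminescence.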

[4] = MultiTox-Fluor Cytotoxicity Assay - LYMP1-002 - Live Cells (AID 955); also: potency is read from the fitted curve at half-maximal effect
How it was run: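 Cytotoxicity in the human lymphoblastoid line LYMP1-002 is measured as loss of live-cell protease activity after 16 h treatment in complete culture medium. AC50 is derived from Hill-equation fits of qHTS concentration-response data.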

[5] = MultiTox-Fluor Cytotoxicity Assay - LYMP1-002 - Dead Cells (AID 960); also: nearly all actives have a fitted effect of over 60% in size; also: potency is read from the fitted curve at half-maximal effect
How it was run: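 Acute cytotoxicity in a human lymphoblastoid line is scored as rising dead-cell protease signal after 16 hr exposure at 37 C, measured fluorometrically (485/520).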

[6] = MultiTox-Fluor Cytotoxicity Assay - LYMP1-003 - Dead Cells (AID 961); also: nearly all actives have a fitted effect of over 70% in size; also: potency is read from the fitted curve at half-maximal effect
How it was run: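 LYMP1-003 human lymphoblastoid cells (2500/well) exposed to compound 16 h at 37 C in complete medium; dead-cell protease read with bis-AAF-R110 fluorescence (Ex/Em 485/520) after 60 min at room temperature. Normalized to DMSO and 15 uM tetraoctylammonium bromide; AC50 from Hill fit.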

[7] = MultiTox-Fluor Cytotoxicity Assay - LYMP1-003 - Live Cells (AID 962); also: potency is read from the fitted curve at half-maximal effect
How it was run: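 Cells plated at 2500 per well and incubated 5 hr; compounds added and incubated 16 hr at 37 C; MultiTox-Fluor reagent added for 60 min at room temperature; fluorescence of liberated AFC measured at 405/510 nm.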

[8] = Cell Viability - LYMP1-003 - Assay at 24 hr (AID 963); also: potency is read from the fitted curve at half-maximal effect
How it was run: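 Acute toxicity in LYMP1-003 lymphoblastoid cells: 24 hr compound treatment at 37 C, ATP measured with CellTiter-Glo after 30 min at room temperature. AC50 derived by fitting the Hill equation to qHTS titrations.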

[9] = Cell Viability - LYMP1-003 - Assay at 40 hr (AID 964); also: nearly all actives have a fitted effect of over 60% in size; also: potency is read from the fitted curve at half-maximal effect
How it was run: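 This qHTS cytotoxicity screen treats human lymphoblastoid cells (LYMP1-003) with compounds for 40 hr and quantifies cellular ATP via luciferase luminescence.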

[10] = Cell Viability - LYMP2-003 (AID 965);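 also: cells exposed to compounds for 24 h before reading; nearly all actives have a fitted effect of over 50% in size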; also: potency is read from the fitted curve at half-maximal effect
How it was run: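 Seed 2500 lymphoblastoid cells/well; incubate 5 hr, 37 C; add compounds; incubate 24 hr, 37 C; add CellTiter-Glo, 30 min RT; read luminescence. AC50 from Hill fit.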

[11] = Cell Viability - LYMP2-004 (AID 966); also: nearly all actives have a fitted effect of over 65% in size; also: potency is read from the fitted curve at half-maximal effect
How it was run: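 Acute toxicity is scored as a concentration-dependent drop in intracellular ATP, quantified by luciferase luminescence, in human lymphoblastoid cells exposed to compound for 24 hr. AC50 derives from Hill-equation modelling.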

[12] = Cell Viability - LYMP2-005 (AID 967);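 also: cells exposed to compound for 24 h at 37 °C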; also: potency is read from the fitted curve at half-maximal effect
How it was run: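 Acute cytotoxicity is scored as a concentration-dependent drop in intracellular ATP in human lymphoblastoid LYMP2-005 cells after 24 h compound treatment. ATP is quantified by luciferase luminescence, and AC50 is derived by Hill-equation modelling.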

[13] = molecular target: Pyruvate kinase (Leishmania mexicana) (UniProt Q27686); test: qHTS Validation Assay for Inhibitors of Leishmania Mexicana Pyruvate Kinase (AID 945)
How it was run: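 LmPYK E451W 0.2 nM; 0.5 mM PEP, 0.1 mM ADP, 7 mM MgCl2, 50 mM KCl, imidazole pH 7.2, 0.01% Tween 20, 0.05% BSA; 1 h RT; PKLight luminescence; DMSO-normalized.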

[14] = molecular target: Pyruvate kinase PKM (Homo sapiens) (UniProt P14618); test: qHTS Assay for Activators of Human Muscle Pyruvate Kinase (AID 954; active = well fitted curve in the direction sought with a large enough effect, not every such curve was filed as active)
How it was run: (§1)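 Purified human PKM2 (0.1 nM) with 0.5 mM PEP (Km) and 0.1 mM ADP in 50 mM imidazole pH 7.2, KCl, MgCl2, 1 h at room temperature; ATP formed read by coupled luciferase luminescence. Normalized to no-enzyme/110 uM thiadiazolimine inhibition; 0.3 nM enzyme column for activation.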

[15] = molecular target: Alpha-galactosidase (Coffea arabica) (UniProt Q42656); test: Counterscreen for Glucocerebrosidase Inhibitors: qHTS Assay for Coffee Bean alpha-Galactosidase at pH 4.5 (AID 957); also: series mostly up to about 77 µM
How it was run: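 AC50 values derive from Hill-equation modeling of concentration-response data, normalized to no-enzyme and full-activity controls. The pH 4.5 citrate assay used 2 nM coffee bean enzyme and 80 uM fluorogenic substrate for 20 min.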

[16] = molecular target: Pyruvate kinase PKM (Homo sapiens) (UniProt P14618); test: qHTS Assay for Inhibitors of Human Muscle Pyruvate Kinase (AID 958)
How it was run: as §1

Sequence of Pyruvate kinase (Leishmania mexicana) (Q27686 2-499 E452W): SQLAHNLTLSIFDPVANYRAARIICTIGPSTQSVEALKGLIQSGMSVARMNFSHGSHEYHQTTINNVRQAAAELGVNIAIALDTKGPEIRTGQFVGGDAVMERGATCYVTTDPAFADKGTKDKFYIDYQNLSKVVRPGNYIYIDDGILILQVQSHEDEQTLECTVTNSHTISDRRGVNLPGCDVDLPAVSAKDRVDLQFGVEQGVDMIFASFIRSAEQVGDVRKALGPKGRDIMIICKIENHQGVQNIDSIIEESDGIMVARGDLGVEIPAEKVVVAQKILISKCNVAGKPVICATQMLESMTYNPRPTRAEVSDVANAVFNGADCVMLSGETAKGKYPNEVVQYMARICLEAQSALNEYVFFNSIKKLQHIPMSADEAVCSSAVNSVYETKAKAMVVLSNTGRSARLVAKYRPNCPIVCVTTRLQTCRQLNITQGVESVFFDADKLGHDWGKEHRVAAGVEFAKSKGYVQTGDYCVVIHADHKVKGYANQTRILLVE
Sequence of Alpha-galactosidase (Coffea arabica) (Q42656 whole entry, looked up): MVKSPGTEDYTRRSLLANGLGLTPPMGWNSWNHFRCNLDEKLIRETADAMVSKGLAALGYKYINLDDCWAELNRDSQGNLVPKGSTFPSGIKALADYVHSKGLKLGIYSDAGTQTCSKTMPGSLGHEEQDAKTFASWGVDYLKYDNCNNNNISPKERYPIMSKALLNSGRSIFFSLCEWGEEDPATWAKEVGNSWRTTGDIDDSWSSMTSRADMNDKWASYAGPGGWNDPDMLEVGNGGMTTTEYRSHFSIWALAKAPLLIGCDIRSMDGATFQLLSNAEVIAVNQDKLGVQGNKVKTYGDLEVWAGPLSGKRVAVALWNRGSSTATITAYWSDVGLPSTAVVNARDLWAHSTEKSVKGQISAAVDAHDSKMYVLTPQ
Sequence of Pyruvate kinase PKM (Homo sapiens) (P14618 whole entry, looked up): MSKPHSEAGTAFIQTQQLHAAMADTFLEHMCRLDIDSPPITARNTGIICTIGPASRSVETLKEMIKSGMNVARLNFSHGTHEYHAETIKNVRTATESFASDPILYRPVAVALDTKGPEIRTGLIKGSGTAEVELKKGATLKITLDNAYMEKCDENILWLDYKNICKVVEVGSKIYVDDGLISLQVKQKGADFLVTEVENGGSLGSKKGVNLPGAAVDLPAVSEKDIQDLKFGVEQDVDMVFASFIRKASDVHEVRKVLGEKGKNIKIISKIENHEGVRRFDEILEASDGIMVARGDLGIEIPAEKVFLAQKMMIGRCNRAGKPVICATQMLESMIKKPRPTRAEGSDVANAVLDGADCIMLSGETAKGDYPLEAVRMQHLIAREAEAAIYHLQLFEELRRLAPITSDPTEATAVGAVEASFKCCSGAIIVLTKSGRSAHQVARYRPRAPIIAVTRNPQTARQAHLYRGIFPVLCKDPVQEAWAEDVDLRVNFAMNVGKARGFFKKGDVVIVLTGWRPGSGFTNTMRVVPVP

| SMILES | Potency [1] | Potency [2] | Potency [3] | Potency [4] | Potency [5] | Potency [6] | Potency [7] | Potency [8] | Potency [9] | Potency [10] | Potency [11] | Potency [12] | Potency [13] | outcome [14] | outcome [15] | Potency [16] |
| --- | --- | --- | --- | --- | --- | --- | --- | --- | --- | --- | --- | --- | --- | --- | --- | --- |
| O=C1C2CC=CCC2C(=O)N1SC(Cl)(Cl)Cl (configuration not stated) | 10 µM (active) | 12.6 µM (active) | 7.94 µM (active) and 10 µM (active) | 6.31 µM (active) and 5.01 µM (active) | 5.01 µM (active) | 10 µM (active) and 7.94 µM (active) | 12.6 µM (active) and 10 µM (active) | 12.6 µM (active) | 20 µM (active) | 12.6 µM (active) | 10 µM (active) | 12.6 µM (active) |  |  |  |  |
| Clc1ccccc1Cl | inactive | inactive | inactive | inactive | inactive | inactive | inactive | inactive | inactive | inactive | inactive | inactive |  |  |  |  |
| c1ccc2c(N3CCNCC3)cccc2c1 |  |  |  |  |  |  |  |  |  |  |  |  | inactive | inactive | inactive |  |
| O=CC=O | inactive | inactive | inactive | inactive | inactive | inactive | inactive | inactive | inactive | inactive | inactive | inactive |  |  |  |  |
| ClC=C(Cl)Cl | inactive | inactive | inactive | inactive |  | inactive | inactive | inactive | inactive | inactive | inactive | inactive |  |  |  |  |
| CCCN(CCC)CCc1c[nH]c2ccc(C(N)=O)cc12 |  |  |  |  |  |  |  |  |  |  |  |  | inactive | inactive |  |  |
| ClCC1CO1 (configuration not stated) | inactive |  | inactive | inactive | inactive | inactive | inactive | inactive | inactive | inactive | inactive |  |  |  |  |  |
| CC(C)Nc1ccc(Nc2ccccc2)cc1 |  | 31.6 µM (active) | 39.8 µM (active) | 25.1 µM (active) |  | 25.1 µM (active) | 50.1 µM (active) | 50.1 µM (active) | 31.6 µM (active) | 39.8 µM (active) | 39.8 µM (active) |  |  |  |  |  |
| NC(=O)COc1c(F)cc(SCCNS(=O)(=O)c2ccccc2)cc1F |  |  |  |  |  |  |  |  |  |  |  |  | inactive | inactive | inactive |  |
| CCCCCCCCOC(=O)c1ccccc1C(=O)OCCCCCCCC | inactive | inactive | inactive | inactive | inactive | inactive | inactive | inactive | inactive | inactive | inactive | inactive |  |  |  |  |
| CN1CCc2cc(O)cc3c2[C@H]1Cc1ccc(O)c(O)c1-3 |  |  |  |  |  |  |  |  |  |  |  |  | inactive |  | inactive | inactive |
| Oc1cc(Cl)c(Cl)cc1Cl | inactive | inactive | inactive | inactive | inactive | inactive | inactive | inactive | inactive | inactive | inactive | inactive |  |  |  |  |
| CCCCCl | inactive | inactive | inactive | inactive | inactive | inactive | inactive | inactive | inactive | inactive | inactive |  |  |  |  |  |
| ClC(Cl)(Cl)Cl | inactive | inactive | inactive | inactive | inactive | inactive | inactive | inactive | inactive | inactive | inactive | inactive |  |  |  |  |
| C[C@]12CCC(=O)C[C@@H]1CC[C@@H]1[C@@H]2CC[C@]2(C)[C@@H](O)CC[C@@H]12 |  | inactive | inactive | inactive |  | inactive | inactive | inactive | inactive | inactive | inactive | inactive |  |  |  |  |
| CN1CCC(c2c[nH]c3ccc(O)cc23)CC1 |  |  |  |  |  |  |  |  |  |  |  |  | inactive | inactive |  |  |
| C[C@H]1CCC[C@H](O)CCCCCc2cc(O)cc(O)c2C(=O)O1 | inactive | inactive | inactive | inactive | inactive | inactive | inactive | inactive | inactive | inactive | inactive | inactive |  |  |  |  |
| O=C/C=C/c1ccccc1 | inactive | inactive | inactive | inactive | inactive | inactive | inactive | inactive | inactive | inactive | inactive | inactive |  |  |  |  |
| [O]=[Cr](=[O])([OH])[O][Cr](=[O])(=[O])[OH] | inactive | inactive | inactive | inactive | inactive | inactive | inactive | inactive and 39.8 µM (active) | inactive and 39.8 µM (active) and 25.1 µM (active) | 12.6 µM (active) and 20 µM (active) and 7.94 µM (active) | 10 µM (active) and 15.8 µM (active) and 6.31 µM (active) | 10 µM (active) and 15.8 µM (active) |  |  |  |  |
